TSG101-PTAP inh: blocks PTAP/TSG101 interaction to inhibit HIV-1 budding; Q99816; Fluorescence polarization, FITC-PTAP peptide / Tsg101 binding; Potency, µM (titrated, usually from 115 µM), for inactives: top-dose activity change, negative = inhibition, most hits filed as inhibitors; 340,000 tested, under 10 active; AID 493005; active = well fitted inhibition curve with a large enough effect in the main read-out, with a control signal flat, not every such curve was filed as active; inconclusive = small, poorly fitted or top-dose-only effect, or effect the other way, or a change in a side signal; inactive = no such curve, though single readings can be large or run the other way; also: % of control where 0% means no effect
Target sequence (Q99816 whole entry, looked up): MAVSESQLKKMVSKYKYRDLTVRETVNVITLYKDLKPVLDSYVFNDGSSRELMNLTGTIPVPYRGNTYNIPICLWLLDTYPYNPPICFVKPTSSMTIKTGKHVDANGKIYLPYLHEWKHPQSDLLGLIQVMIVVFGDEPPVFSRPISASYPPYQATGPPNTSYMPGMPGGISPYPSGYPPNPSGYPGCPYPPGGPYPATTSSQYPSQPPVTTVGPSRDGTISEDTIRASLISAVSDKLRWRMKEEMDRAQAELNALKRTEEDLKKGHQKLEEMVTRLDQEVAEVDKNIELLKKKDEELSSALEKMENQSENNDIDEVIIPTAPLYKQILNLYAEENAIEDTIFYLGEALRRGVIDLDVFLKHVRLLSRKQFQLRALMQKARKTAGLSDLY
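Tsg101 binding domain (10 uM final) was mixed with compound and a FITC-labeled PTAP peptide (50 nM final) in HEPES pH 7.5 buffer with NaCl, Tween 20, EDTA and TCEP; fluorescence polarization was read after 20 min at r.t.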
KB-V1 MDR tox: kills drug-selected multidrug resistant KB-V1 cells; actives 3.4% (n = 400,000); Potency, µM (series often up to 46.1 µM), hits mostly cytotoxic; KB-V1 MDR cells viability, CellTiter-Glo, 72 h; also: % is scaled to controls: 0 for no effect and ±100 for the full control effect; nearly all actives have a fitted effect of over 60% in size
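In this primary screen, KB-V1 cells overexpressing P-gp are incubated with library compounds (lowest to highest concentration) for 72 h at 37 degrees C before a luminescent ATP viability read.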
MCF10A rerep: DNA re-replication induction in MCF 10a cells; Potency, µM (series often up to 46.1 µM), for inactives: at the highest dose activity, positive = re-replication, usual class: activators; AID 624296; actives 2.9% (n = 350,000); MCF 10A DNA re-replication, Hoechst nuclear intensity, 48 h; also: % of control where 0% means no effect; nearly all actives have a fitted effect of over 50% in size
RGS4 inhibitor: blocks human RGS4-accelerated GTP hydrolysis; P49798; Transcreener GDP fluorescence polarization, RGS4-accelerated GTP hydrolysis; Potency, µM (titrated, usually from 114 µM), for inactives: top-dose activity change, negative = inhibition, usual class: inhibitors; actives 0.039% (n = 390,000); AID 504845; also: % is scaled to controls: 0 for no effect and ±100 for the full control effect; nearly all actives have a fitted effect of over 75% in size
Target sequence (P49798 whole entry, looked up): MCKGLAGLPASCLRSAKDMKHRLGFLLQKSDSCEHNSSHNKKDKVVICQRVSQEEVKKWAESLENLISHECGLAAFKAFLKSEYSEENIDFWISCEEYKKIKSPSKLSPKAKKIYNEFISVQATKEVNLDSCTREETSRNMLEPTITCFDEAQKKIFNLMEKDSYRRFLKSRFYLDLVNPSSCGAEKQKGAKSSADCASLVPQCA
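MLSMR compounds (23 nl, pin-transferred) preincubated 10 min at room temperature with a 500nM (2x) first reagent, then RGS4 at 900nM (2x) plus Transcreener GDP mix added; fluorescence polarization (620/688 nm) read before and after 90 min at 30 °C.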
SW480 rerep: inducers of DNA re-replication in SW480 colon cancer cells. actives 1.8% (n = 340,000). Potency, µM (doses to about 46.1 µM), for the others: top-dose re-replication activation, actives largely listed as activators. AID 624297. SW480 DNA re-replication, Hoechst DNA content imaging, 48 h; also: % of control where 0% means no effect; nearly all actives have a fitted effect of over 55% in size
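Compounds, transferred as 23 nL by pin tool, were incubated with cells for 48 hr; DNA content per nucleus was then quantified by Hoechst staining and fluorescence plate imaging.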
KB-3-1 cytotox: KB-3-1 parental cell cytotoxicity; KB-3-1 viability, CellTiter-Glo ATP luminescence, 72 h; Potency, µM (doses to about 46.1 µM), most hits filed as cytotoxic; actives 1.4% (n = 400,000); AID 1347075; also: % is scaled to controls: 0 for no effect and ±100 for the full control effect; nearly all actives have a fitted effect of over 60% in size
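Multi-concentration cytotoxicity screen in KB-3-1 cells grown in DMEM lacking phenol red with 10% FBS. After 72 h at 37 °C with compound, ATP-dependent luminescence was recorded.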
* hit, by the source's call; i = inactive; ? = inconclusive; . = no result shown; ! = not active in a repeat; [ ] = another dose, or the depositor's remark. This is a sample that favours compounds with a hit; in the whole collection about 6.6% have one here. Unless noted, calls follow the shape of the dose curve; as a rule, active = well fitted curve in the direction sought with a large enough effect; inconclusive = small, poorly fitted or top-dose-only effect, or another doubt; inactive = no such curve, though single readings can be large; an effect the other way counts as inactive or inconclusive. Potency is read from the fitted curve at half-maximal effect.

SMILES | TSG101-PTAP inh | KB-V1 MDR tox | MCF10A rerep | RGS4 inhibitor | SW480 rerep | KB-3-1 cytotox
COc1ccc(CNC(=O)C2CCCN(C(=O)c3cnn(-c4ccc(F)cc4)c3-n3cccc3)C2)cc1 (configuration not stated) | . | 13µM* | . | -8% | . | ?
COc1ccc(C(=O)CSc2nnc(Cc3ccccc3)o2)cc1 | 0% | i | -8% | 18% | 7% | i
O=C(N/N=C/c1ccc([N+](=O)[O-])o1)c1cc(-c2ccc(-c3ccccc3)cc2)nc2ccccc12 | 0% | i | 0.92µM* | 10% | 1.3µM* | ?
O=S(=O)(Nc1ncccn1)c1ccc(Cl)cc1 | -5% | i | 0% | 10% | -52% | i
CC(C)=CCC1C(=O)N(c2ccccc2)N(c2ccccc2)C1=O | . | . | 30µM* | . | ? | .
O=C(c1csc2c1CCCC2)N1CCN(c2cccc(C(F)(F)F)c2)CC1 | 1% | 21µM* | ? | 0% | 6% | i
COc1ccccc1OC(C)C(=O)Nc1nc(-c2ccc(S(=O)(=O)N3CCOCC3)cc2)cs1 (configuration not stated) | -4% | 4.6µM* | ? | -26% | 7% | i
Cc1ccc(/C=N/NC(=O)c2cc(-c3ccncc3)nc3ccccc23)o1 | 1% | i | ? | -5% | ? | 5.8µM*
Cn1c(Cc2cccc3ccccc23)nnc1SCC(=O)N1CCN(c2ccccc2)CC1 | -5% | 15µM* | 7% | 19% | 12% | i
COc1ccc(NC(=O)C[C@H]2C(=O)N(c3ccc(Br)cc3)C[C@@H]2CSC)cc1 | . | i | . | . | . | i
CCOC(=O)c1cc(NC(=O)N(C)C2CCCCC2)c(C)nc1C | -5% | i | 5% | 11% | -9% | i
CN(C)CC/C=C1\c2cc(F)ccc2CSc2ccccc21 | 1% | 21µM* | 9% | -2% | 14% | i
CC(C)C(=O)NC(c1cccc([N+](=O)[O-])c1)c1ccc2cccnc2c1O (configuration not stated) | -3% | ? | ? | 0% | 29%[9.22 µM] | ?
CC12CCC(C(=O)Nc3cccc(Cl)c3)(C(Br)C1=O)C2(C)C (configuration not stated) | -3% | 15µM* | ? | 0% | ? | ?
CC(CNc1nc2ccccc2c2nc(-c3ccccc3)nn12)c1ccccc1 (configuration not stated) | . | i | . | 39% | . | i
Cc1ccc2ncc(C(=O)NC(C)c3ccccc3)c(=O)n2c1 (configuration not stated) | . | i | . | 12% | . | i
CC1CCN(S(=O)(=O)c2ccc3c(ccc(=O)n3CC(=O)Nc3ccc(C(C)C)cc3)c2)CC1 | . | ? | . | -31% | . | i
Cc1ccccc1Nc1c(-c2ccccn2)nc2ccccn12 | -2% | ? | ? | -3% | 19% | ?
O=C(CCc1nc2ccccc2c(=O)[nH]1)Nc1ccc(F)cc1 | -5% | i | 15% | -15% | -6% | i
CN1CCN(C(=O)CSc2nc(-c3ccncc3)ccc2C#N)CC1 | -2% | i | -3% | 23% | -5% | i
CCCOC(=O)N[C@@H]1C(=O)N2C(C(=O)OCCC)=C(C)CS[C@H]12 | -6% | ? | 16% | 0% | 49% | 16µM*!
O=C1NC(=Nc2cccnc2)S/C1=C\c1cccc(F)c1 | 6% | i | ? | -14% | -2% | i
C/C=C1\COC(C(=O)NCc2cccc(OC)c2OC)(C(F)(F)F)C=C1C=C(C)C (configuration not stated) | . | . | . | 22% | . | .
CCCN1C2CCCC1CC(NC(=S)NCCCOCC)C2 (configuration not stated) | -1% | 8.2µM* | -1% | -4% | -11% | i
CCOC(=O)Nc1ccc(/C=C/c2ccnc3ccccc23)cc1 | . | i | . | . | . | i
SMILES | TSG101-PTAP inh | KB-V1 MDR tox | MCF10A rerep | RGS4 inhibitor | SW480 rerep | KB-3-1 cytotox
CC(=O)c1cc2c(cc1NC(=O)Cn1nc(-c3ccc(C)cc3)ccc1=O)OCO2 | -2% | 9.2µM* | ? | -5% | 5% | 23µM*
CCOC(=O)N1CCN(c2ccc(C(=O)c3cccc(F)c3)cc2)CC1 | -6% | ? | -7% | -5% | -4% | i
COc1ccc(-n2c(SC)nc3sc4c(c3c2=O)CCN(C)C4)cc1 | -10% | i | ? | -4%[56.9 µM] | 15% | i
O=C(NCCCCCCNC(=O)OCc1ccccc1)OCc1ccccc1 | 0% | i | -1% | 17% | 1% | i
N#Cc1sc2nccc(Nc3ccccc3)c2c1N | -2% | i | ? | 8% | 23µM* | i
COc1cc2c(cc1OC)n(CC(=O)c1cc(C)ccc1C)c(=O)n1nc(CCn3nc(C)cc3C)nc21 | . | . | . | 3% | . | .
CC(=O)N1CCCc2cc(S(=O)(=O)N3CCC(C)CC3)ccc21 | 3% | 21µM* | -2% | 11% | -109% | i
O=C1NC(c2cccc(OCc3ccccc3)c2)Nc2ccccc21 (configuration not stated) | -1% | 0.65µM* | 2.3µM* | 3% | 1.8µM* | 0.58µM*
CC(C)c1ccc(S(=O)(=O)N2CCN(C(=O)C3CCCCC3)CC2)cc1 | -2% | i | 3% | 3% | ? | i
COC(=O)C1=C(Nc2ccc(C)cc2)C=C(C)C(C(=O)OC)C1c1cccc(OC)c1 (configuration not stated) | -2% | i | ? | 0% | 23µM* | ?
NC(=O)c1ccc(-c2ccc(Br)cc2)o1 | -1% | 8.2µM* | 14% | -29% | 0% | 8.2µM*
CC(=O)OCC(=O)[C@@]12OC3(CCCC3)O[C@@H]1C[C@H]1[C@@H]3CCC4=CC(=O)C=C[C@]4(C)[C@@]3(F)[C@@H](O)C[C@@]12C | 1% | i | ? | 5% | 0.26µM*! | i
COc1ccc2cc1Oc1cc3c(cc1OC)CC[N+](C)(C)C3Cc1ccc(cc1)Oc1c(OC)c(OC)cc3c1C(C2)[N+](C)(C)CC3 (configuration not stated) | . | . | 2% | . | 0% | .
CN(c1cccc(Cl)c1)S(=O)(=O)c1cccc(C(=O)Nc2nc3ccccc3[nH]2)c1 | 0% | ? | 8.2µM* | -29% | ? | 15µM*
O=C(NCCCn1ccnc1)c1cc(-c2cccs2)on1 | -1% | 15µM* | 15% | -24% | 4% | 15µM*
